Results from PubChem BioAssay (NCATS).
Inconclusive results are not listed. Calls of active or inactive are those of the source. Unless noted, the call rests on the fitted dose curve.

Experiments:
[1] = qHTS assay for small molecule antagonists of peroxisome proliferator-activated receptor delta signaling (AID 588535; active means well fitted inhibition curve with a large enough effect in the signal ratio, with a control signal flat, not every such curve was filed as active; the % refers to the signal ratio;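 on max response: cells co-treated with a PPAR-delta agonist as stimulator during compound exposure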); settings: HEK293T PPARd-UAS-bla, beta-lactamase FRET ratio, 18 h; 460 nm channel
In short: (§1)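 GeneBLAzer PPAR-delta-UAS-bla HEK293T cells in medium with 2% charcoal/dextran FBS were preincubated 5 hrs at 37 C, then given compounds, incubated 18 hrs at 37 C, and read by CCF4 beta-lactamase fluorescence; IC50 from Hill fits.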

[2] = target: Peroxisome proliferator-activated receptor delta (Homo sapiens) (UniProt Q03181); assay: as above; settings: HEK293T PPARd-UAS-bla, beta-lactamase FRET ratio, 18 h; series mostly up to 76.7 µM
In short: as §1

[3] = target: Vitamin D3 receptor (Homo sapiens) (UniProt P11473); assay: qHTS assay for small molecule antagonists of vitamin D receptor signaling (AID 588541); settings: HEK293T VDR-UAS-bla, beta-lactamase ratio, antagonist mode; series mostly up to 76.7 µM;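 further: receptor activated by calcitriol during compound treatment; on the % scale 0 is the no-effect control and ±100 the full control effect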
In short: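 VDR-UAS-bla HEK293T cells (2000/well, 2% charcoal-stripped FBS) were treated with titrated compounds plus 1-alpha,25-dihydroxyvitamin D3 (50 nM or 3 nM final) for 16 h at 37 C. CCF4 beta-lactamase fluorescence was read; Hill fits gave IC50.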

[4] = target: Vitamin D3 receptor (Homo sapiens) (UniProt P11473); assay: qHTS assay for small molecule agonists of vitamin D receptor signaling (AID 588543); settings: HEK293T VDR-UAS-bla, beta-lactamase ratio, 16 h; series mostly up to 76.8 µM;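 further: 0% = DMSO basal and 100% = reference agonist control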
In short: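 qHTS in agonist mode: compound titrations stimulate a VDR-driven β-lactamase reporter in HEK293T cells over 16 h at 37 °C. Response normalized to 50 nM 1α,25-dihydroxyvitamin D3 = 100%, DMSO = 0%; Hill fitting gives EC50 and maximal response.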

[5] = qHTS assay for small molecule agonists of retinoid X receptor alpha signaling (AID 588544); settings: HEK293T RXRa-UAS-bla, beta-lactamase reporter, 18 h; 530 nm emission;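 on activation: 0% = DMSO basal wells and 100% = reference agonist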
[6] = target: Retinoic acid receptor RXR-alpha (Homo sapiens) (UniProt P19793); assay: as above; settings: HEK293T RXRa-UAS-bla, beta-lactamase reporter, 18 h; series mostly up to 76.7 µM
[7] = target: Thyroid hormone receptor beta (Homo sapiens) (UniProt P10828); assay: qHTS assay for small molecule agonists of thyroid hormone receptor beta signaling (AID 588545); settings: TR-UAS-bla GripTite HEK 293, beta-lactamase ratio, agonist mode, 18 h; series mostly up to 76.7 µM;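 further: 0% = DMSO only and 100% = 10 nM T3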
In short: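 Stimulation of a TR-driven beta-lactamase reporter was quantified in GripTite HEK 293 cells. Compound series ran for 18 hrs; curves were normalized to T3 and DMSO controls and fitted to yield EC50.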

[8] = qHTS assay for small molecule antagonists of retinoid X receptor alpha signaling (AID 588546; active means well fitted inhibition curve with a large enough effect in the signal ratio, with a control signal flat, not every such curve was filed as active; the % refers to the signal ratio;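 further: cells stimulated with 9-cis-retinoic acid as agonist; on the % scale 0 is the no-effect control and ±100 the full control effect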); settings: HEK293T RXRa-UAS-bla, beta-lactamase ratio, antagonist mode; measured here: W530 green channel, cytotoxicity proxy
In short: (§2)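 Beta-lactamase reporter inhibition, read as CCF4 fluorescence ratio (ex 405, em 460/530 nm) after 2 h at RT. HEK293T UAS-bla cells, 2500/well, were stimulated with 9-cis-RA at 500 or 100 nM final alongside test compound for 18 h at 37 C.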

[9] = target: Retinoic acid receptor RXR-alpha (Homo sapiens) (UniProt P19793); assay: as above; settings: HEK293T RXRa-UAS-bla, beta-lactamase ratio, antagonist mode
In short: as §2

[10] = qHTS assay for small molecule activators of the p53 signaling pathway (AID 651743; active means well fitted activation curve with a large enough effect in the signal ratio, not every such curve was filed as active; the % refers to the signal ratio; further: % of control where 0% means no effect); settings: HCT-116 p53RE-bla, beta-lactamase FRET ratio, 16 h; activation: stronger effect = higher value
In short: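 p53RE-bla HCT-116 cells with a stably integrated beta-lactamase reporter under p53 response elements were plated, rested 5 hours at 37 C/5% CO2, then exposed to compounds in DMSO for 16 hours at 37 C. LiveBLAzer B/G FRET substrate was read after 2 hours at room temperature.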

[11] = qHTS assay for environmental chemicals that activate the Aryl hydrocarbon Receptor (AhR) signaling pathway (AID 651777; active means well fitted curve in the direction sought with a large enough effect; an effect the other way counts as inactive or inconclusive; further: % of control where 0% means no effect; nearly all actives have a fitted effect of over 15% in size); settings: 1A2-DRE human hepatoma cells, luciferase, 24 h; activation: stronger effect = higher value
In short: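 Following a 24 hr incubation with test chemicals at 37 C and 5% CO2, 1A2-DRE human hepatoma cells received One-Glo reagent; after 30 min at room temperature, luciferase output reflected CYP1A2 induction via AhR.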

[12] = target: Peroxisome proliferator-activated receptor alpha (Homo sapiens) (UniProt Q07869); assay: qHTS assay for small molecule agonists of the peroxisome proliferator-activated receptor alpha (PPARalpha) signaling pathway (AID 651778; active means well fitted curve in the direction sought with a large enough effect; an effect the other way counts as inactive or inconclusive; further: % of control where 0% means no effect); settings: PathHunter PPARalpha complementation, chemiluminescence, 6 h; max response: stronger effect = higher value
In short: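 Cells plated at 2,000/well and held overnight at 37 C, 5% CO2, then compound added by pin tool for 6 hr; after PathHunter detection reagent and 60 min at room temperature, chemiluminescence from enzyme complementation was read.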

[13] = qHTS assay for small molecule agonists of the antioxidant response element (ARE) signaling pathway measured by Nrf2-dependant transcriptional activity (AID 720636; active means well fitted curve in the direction sought with a large enough effect in the repeat runs; an effect the other way counts as inactive or inconclusive;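 further: HepG2 cells with an ARE-driven luciferase reporter; % of control where 0% means no effect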); settings: ARE-luc HepG2, Nrf2 luciferase reporter, 16 h; series mostly up to 92.4 µM
In short: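 ONE-Glo luminescence, read 30 min after reagent addition at room temperature, reflected ARE reporter activity in HepG2 cells that had been incubated with compound for 16 hr at 37 C in 1% dialyzed FBS.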

[14] = qHTS assay for small molecule agonists of the antioxidant response element (ARE) signaling pathway measured by Nrf2-dependant transcriptional activity - cell viability counter screen (AID 720653; active means well fitted curve in the direction sought with a large enough effect in the repeat runs; an effect the other way counts as inactive or inconclusive; further: on the % scale 0 is the no-effect control and ±100 the full control effect); settings: ARE-bla HepG2 viability, CellTiter-Glo ATP luminescence, 16 h; max response: stronger effect = lower value
In short: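 ARE-bla HepG2 cells (2,000/well) rested 5 hrs at 37C/5% CO2, then exposed to compounds in DMSO for 16 hrs. Viability was read in the same wells as intracellular ATP by luminescence, 30 min at room temperature after reagent addition.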

[15] = qHTS assay for cell viability of HEK293 cells (AID 743288; active means well fitted curve in the direction sought with a large enough effect; an effect the other way counts as inactive or inconclusive; further: on the % scale 0 is the no-effect control and ±100 the full control effect; nearly all actives have a fitted effect of over 50% in size); settings: ATP luminescence (CellTiter-Glo), 18 h; max response: stronger effect = lower value
In short: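 The Tox21 protocol used parental HEK293 cells treated for 18 h at 37 C with compounds delivered by pintool; ATP-coupled luminescence after 30 min at room temperature gave viability.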

[16] = qHTS assay for cell viability of the p53RE-bla HCT-116 cell line (AID 743292; active means well fitted curve in the direction sought with a large enough effect; an effect the other way counts as inactive or inconclusive; further: on the % scale 0 is the no-effect control and ±100 the full control effect; nearly all actives have a fitted effect of over 55% in size); settings: p53RE-bla HCT-116 viability, ATP luminescence, 16 h; series mostly up to 95 µM
In short: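 After plating at 4,000 cells per well and a 5 h rest at 37 C, HCT-116 cells carrying p53RE-bla received test chemicals in DMSO. Sixteen hours later at 37 C, CellTiter-Glo was added and luminescence recorded following 30 min at room temperature.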

[17] = target: Nuclear receptor subfamily 1 group I member 2 (Rattus norvegicus) (UniProt Q9R1A7); assay: qHTS assay for small molecule activators of the rat pregnane X receptor (rPXR) signaling pathway (AID 651751; call rule not given here; further: 0% is about no effect); settings: rPXR reporter cells, luciferase (One-Glo), 24 h
[18] = qHTS assay for small molecule activators of the human pregnane X receptor (PXR) signaling pathway (AID 720659; call rule not given here; further: 0% is about no effect); settings: DPX-2 HepG2 CYP3A4-luciferase, 24 h; series mostly up to 92.3 µM
[19] = target: Thyroid hormone receptor beta (Homo sapiens) (UniProt P10828); assay: qHTS assay for small molecule antagonists of thyroid hormone receptor beta signaling (AID 588547; active means well fitted inhibition curve with a large enough effect in the signal ratio, with a control signal flat, not every such curve was filed as active; the % refers to the signal ratio;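 further: cells stimulated with 0.4 nM T3 agonist during compound exposure; on the % scale 0 is the no-effect control and ±100 the full control effect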); settings: TR-UAS-bla HEK293, beta-lactamase ratio, antagonist mode, 18 h
In short: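 TR-UAS-bla GripTite HEK293 cells in 2% charcoal/dextran FBS medium were preincubated 4 h at 37 C, given compound (0.59 nM to 92 uM) plus 0.4 nM T3 (final) for 18 h, then CCF4 for 2 h at RT; Hill fit gave IC50.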

[20] = qHTS assay for small molecule activators of the nuclear factor-kappa B (NF-kB) signaling pathway (AID 651749; active means well fitted activation curve with a large enough effect in the signal ratio; the % refers to the signal ratio; further: % of control where 0% means no effect); settings: NF-kB-bla ME-180 cells, beta-lactamase FRET ratio, 16 h; activation: stronger effect = higher value
In short: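 ME-180 cells stably carrying a beta-lactamase reporter under an NF-kB response element were exposed to compound or DMSO vehicle for 16 hr at 37C, 5% CO2. Pathway activation was read by FRET, since reporter expression disrupts FRET.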

Sequence of Thyroid hormone receptor beta (Homo sapiens) (P10828 whole entry, looked up): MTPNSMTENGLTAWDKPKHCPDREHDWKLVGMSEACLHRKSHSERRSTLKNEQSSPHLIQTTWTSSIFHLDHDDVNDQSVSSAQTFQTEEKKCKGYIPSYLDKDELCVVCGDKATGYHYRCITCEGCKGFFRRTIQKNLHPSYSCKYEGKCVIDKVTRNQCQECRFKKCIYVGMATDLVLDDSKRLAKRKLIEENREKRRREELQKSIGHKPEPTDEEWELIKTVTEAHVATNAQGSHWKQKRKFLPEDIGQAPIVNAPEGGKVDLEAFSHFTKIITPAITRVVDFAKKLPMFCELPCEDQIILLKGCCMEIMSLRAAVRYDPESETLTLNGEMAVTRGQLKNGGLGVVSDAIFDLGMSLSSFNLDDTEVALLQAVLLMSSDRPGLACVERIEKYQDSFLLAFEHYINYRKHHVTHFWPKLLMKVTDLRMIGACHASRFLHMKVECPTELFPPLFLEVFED
Sequence of Nuclear receptor subfamily 1 group I member 2 (Rattus norvegicus) (Q9R1A7 whole entry, looked up): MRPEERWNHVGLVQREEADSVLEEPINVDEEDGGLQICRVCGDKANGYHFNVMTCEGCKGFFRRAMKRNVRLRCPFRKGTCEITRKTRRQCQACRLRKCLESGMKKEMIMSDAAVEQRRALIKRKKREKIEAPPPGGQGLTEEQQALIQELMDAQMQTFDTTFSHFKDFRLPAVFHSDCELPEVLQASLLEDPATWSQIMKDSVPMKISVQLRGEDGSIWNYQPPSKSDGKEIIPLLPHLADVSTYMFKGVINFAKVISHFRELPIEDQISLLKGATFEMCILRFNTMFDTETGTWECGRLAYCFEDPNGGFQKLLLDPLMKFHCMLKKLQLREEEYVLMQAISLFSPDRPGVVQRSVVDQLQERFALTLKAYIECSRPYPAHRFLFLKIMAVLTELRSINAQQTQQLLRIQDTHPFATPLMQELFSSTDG
Sequence of Retinoic acid receptor RXR-alpha (Homo sapiens) (P19793 whole entry, looked up): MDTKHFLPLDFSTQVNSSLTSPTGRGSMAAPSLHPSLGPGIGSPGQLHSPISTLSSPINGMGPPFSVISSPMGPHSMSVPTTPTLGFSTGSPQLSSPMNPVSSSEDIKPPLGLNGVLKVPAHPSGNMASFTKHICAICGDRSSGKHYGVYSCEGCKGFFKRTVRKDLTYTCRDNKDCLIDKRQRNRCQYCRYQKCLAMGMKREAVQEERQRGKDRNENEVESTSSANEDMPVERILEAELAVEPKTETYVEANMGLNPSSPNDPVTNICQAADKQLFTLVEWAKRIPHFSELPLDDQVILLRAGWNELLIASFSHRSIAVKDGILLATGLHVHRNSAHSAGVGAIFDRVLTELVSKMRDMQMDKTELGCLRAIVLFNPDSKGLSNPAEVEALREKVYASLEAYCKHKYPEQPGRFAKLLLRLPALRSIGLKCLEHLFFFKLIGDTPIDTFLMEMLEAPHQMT
Sequence of Vitamin D3 receptor (Homo sapiens) (P11473 whole entry, looked up): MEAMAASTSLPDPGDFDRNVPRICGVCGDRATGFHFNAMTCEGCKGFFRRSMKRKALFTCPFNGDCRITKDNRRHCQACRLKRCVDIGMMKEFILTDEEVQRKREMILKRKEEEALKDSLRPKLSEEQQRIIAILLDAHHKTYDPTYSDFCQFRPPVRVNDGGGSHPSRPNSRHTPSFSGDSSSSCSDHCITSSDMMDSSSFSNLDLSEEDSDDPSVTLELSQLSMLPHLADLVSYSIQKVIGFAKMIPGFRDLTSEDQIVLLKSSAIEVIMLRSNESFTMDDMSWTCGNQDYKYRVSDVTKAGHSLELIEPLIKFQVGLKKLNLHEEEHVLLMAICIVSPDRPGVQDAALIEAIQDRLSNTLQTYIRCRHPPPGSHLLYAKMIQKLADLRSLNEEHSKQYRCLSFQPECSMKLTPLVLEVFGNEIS
Sequence of Peroxisome proliferator-activated receptor delta (Homo sapiens) (Q03181 whole entry, looked up): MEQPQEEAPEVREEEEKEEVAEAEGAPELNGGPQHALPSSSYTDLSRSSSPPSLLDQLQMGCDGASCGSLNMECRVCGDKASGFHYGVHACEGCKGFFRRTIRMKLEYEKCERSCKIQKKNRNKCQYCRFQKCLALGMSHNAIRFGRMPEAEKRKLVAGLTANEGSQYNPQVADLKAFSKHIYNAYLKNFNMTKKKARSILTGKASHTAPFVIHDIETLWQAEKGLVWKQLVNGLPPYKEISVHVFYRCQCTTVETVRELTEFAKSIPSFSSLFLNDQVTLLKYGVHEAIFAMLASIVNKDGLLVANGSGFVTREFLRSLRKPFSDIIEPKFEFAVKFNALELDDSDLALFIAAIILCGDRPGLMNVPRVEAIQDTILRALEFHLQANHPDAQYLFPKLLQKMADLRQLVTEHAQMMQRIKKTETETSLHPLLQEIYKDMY
Sequence of Peroxisome proliferator-activated receptor alpha (Homo sapiens) (Q07869 whole entry, looked up): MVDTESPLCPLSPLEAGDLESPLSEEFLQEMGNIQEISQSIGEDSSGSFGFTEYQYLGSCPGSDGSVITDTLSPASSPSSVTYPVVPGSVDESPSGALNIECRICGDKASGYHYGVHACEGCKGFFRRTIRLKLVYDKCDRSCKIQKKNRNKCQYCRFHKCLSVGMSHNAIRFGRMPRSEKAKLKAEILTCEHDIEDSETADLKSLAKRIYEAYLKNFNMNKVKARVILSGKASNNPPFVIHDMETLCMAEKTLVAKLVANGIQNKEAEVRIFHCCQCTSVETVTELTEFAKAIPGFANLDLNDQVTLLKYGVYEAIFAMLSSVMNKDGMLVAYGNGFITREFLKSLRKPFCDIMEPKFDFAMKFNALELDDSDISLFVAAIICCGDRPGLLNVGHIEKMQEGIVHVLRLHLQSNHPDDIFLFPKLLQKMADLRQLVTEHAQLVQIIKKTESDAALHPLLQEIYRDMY

SMILES	max response [1]	Potency [2]	Potency [3]	outcome [4]	max response [5]	Potency [6]	Potency [7]	max response [8]	max response [9]	activation [10]	activation [11]	max response [12]	Potency [13]	max response [14]	max response [15]	Potency [16]	max response [17]	outcome [18]	activity change % (negative = inhibition) [19]	activation [20]
C=CCCCCCCCCCCCC	14.9%	inactive	inactive	inactive	-6.65%	inactive	inactive	-3.7%	10.9% (inactive)	-3% (inactive)	0.249% (inactive)	-1.61% (inactive)	inactive	1.55% (inactive)	5.27% (inactive)	inactive	1.46% (inactive)	inactive	–	–
C=C(C)C(=O)OCC[N+](C)(C)C	8.9%	inactive	inactive	inactive	7.2%	inactive	inactive	–	–	0.0876% (inactive)	-2.41% (inactive)	–	inactive	1.93% (inactive)	-15.2% (inactive)	inactive	0.4% (inactive)	inactive	5.25% (inactive)	–
C[Si](C)(Cl)[Si](C)(C)Cl	-22.7%	inactive	inactive	inactive	-0.475%	inactive	inactive	-27.8%	-15.7% (inactive)	-0.0629% (inactive)	-0.723% (inactive)	–	inactive	-9.32% (inactive)	-5.72% (inactive)	inactive	-0.179% (inactive)	inactive	6.15% (inactive)	-1.24% (inactive)
